Assay results taken from PubChem BioAssay (EPA / NIEHS).
Records with an inconclusive call do not appear. Activity calls are given as the source filed them. Rule for the calls: active = hit-call score of the fitted dose curve at least 0.9, where 1 is the maximum; inconclusive = response in the unintended direction; inactive = score below 0.9.

Molecular target: Bile acid receptor (Homo sapiens) (UniProt Q96RI1)
Assay: ATG_FXR_TRANS: Attagene TRANS-FACTORIAL HepG2 Assay for Farnesoid X Receptor (FXR) (AID 2282979);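 note: hits raise reporter mRNA above DMSO so AC50 marks FXR activation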
Conditions: HepG2 Attagene TRANS FXR-GAL4 reporter transcription
In short: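 HepG2 cells were transiently transfected with GAL4-UAS reporters driven by chimeric NR-Gal4 proteins and dosed for 24 h. Reporter mRNA was quantified by RT-PCR, fluorescent labelling, HpaI digestion and capillary electrophoresis, with gain of signal scored versus DMSO.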

Chain of Bile acid receptor (Homo sapiens) (Q96RI1 whole entry, looked up): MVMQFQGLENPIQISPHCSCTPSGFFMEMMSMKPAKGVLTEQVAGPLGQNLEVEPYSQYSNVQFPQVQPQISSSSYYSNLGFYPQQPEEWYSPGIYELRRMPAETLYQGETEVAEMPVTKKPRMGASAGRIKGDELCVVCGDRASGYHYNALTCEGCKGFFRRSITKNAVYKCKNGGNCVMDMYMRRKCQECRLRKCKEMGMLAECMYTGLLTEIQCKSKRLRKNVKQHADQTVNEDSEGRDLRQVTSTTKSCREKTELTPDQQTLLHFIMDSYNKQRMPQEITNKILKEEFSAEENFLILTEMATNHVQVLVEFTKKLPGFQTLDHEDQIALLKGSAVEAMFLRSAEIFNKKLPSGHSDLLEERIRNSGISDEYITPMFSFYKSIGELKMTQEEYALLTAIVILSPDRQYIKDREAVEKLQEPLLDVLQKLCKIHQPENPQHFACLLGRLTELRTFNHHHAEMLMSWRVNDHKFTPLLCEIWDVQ

Which outcome does the source give for `Cc1cc(C2CC2)nc(Nc2ccccc2)n1` here?
Its outcome is “inactive”.

`Cc1ccn2nc(S(=O)(=O)Nc3c(F)cccc3F)nc2n1` was tested. Which outcome did it give?
The outcome was “inactive”.

Which outcome does the source give for `CCCSP(=O)(OCC)Oc1ccc(Br)cc1Cl` (configuration not stated) here?
Its outcome is “inactive”.

How did the outcome turn out when `Nc1c(Cl)cc([N+](=O)[O-])cc1Cl` was run?
Its outcome is “inactive”.

For `CCCSP(=O)(OCC)SCCC`, which outcome is on record?
The outcome was “inactive”.

`CCC(CC)Nc1c([N+](=O)[O-])cc(C)c(C)c1[N+](=O)[O-]` was tested. Which outcome did it give?
The outcome was “inactive”.

With `CNC(=O)Oc1cccc2c1OC(C)(C)O2` as the compound, how does the outcome read?
Its outcome is “inactive”.

For `CCOP(=O)(NC(C)C)Oc1ccc(SC)c(C)c1` (configuration not stated), which outcome is on record?
The outcome was “inactive”.

`CCCCSP(=O)(SCCCC)SCCCC` was tested. Which outcome did it give?
Its outcome is “inactive”.

For `C#CCC1=C(C)C(OC(=O)C2C(C=C(C)C)C2(C)C)CC1=O` (configuration not stated), which outcome is on record?
The outcome was “inactive”.

`COP(=O)(OC)C(O)C(Cl)(Cl)Cl` (configuration not stated) was tested. Which outcome did it give?
Its outcome is “inactive”.

Molecular target: Oxysterols receptor LXR-alpha (Homo sapiens) (UniProt Q13133)
Assay: ATG_LXRa_TRANS: Attagene TRANS-FACTORIAL HepG2 Assay for human Liver X Receptor alpha (LXRa) (AID 2282980)
Conditions: HepG2 Attagene TRANS reporter, LXRa transactivation
In short: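 HepG2 cells transiently transfected with GAL4-UAS reporter units for chimeric NR-Gal4 proteins, exposed to chemicals for 24 h. Reporter mRNA quantified by RT-PCR and capillary electrophoresis; gain of signal fitted relative to DMSO.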

Chain of Oxysterols receptor LXR-alpha (Homo sapiens) (Q13133 whole entry, looked up): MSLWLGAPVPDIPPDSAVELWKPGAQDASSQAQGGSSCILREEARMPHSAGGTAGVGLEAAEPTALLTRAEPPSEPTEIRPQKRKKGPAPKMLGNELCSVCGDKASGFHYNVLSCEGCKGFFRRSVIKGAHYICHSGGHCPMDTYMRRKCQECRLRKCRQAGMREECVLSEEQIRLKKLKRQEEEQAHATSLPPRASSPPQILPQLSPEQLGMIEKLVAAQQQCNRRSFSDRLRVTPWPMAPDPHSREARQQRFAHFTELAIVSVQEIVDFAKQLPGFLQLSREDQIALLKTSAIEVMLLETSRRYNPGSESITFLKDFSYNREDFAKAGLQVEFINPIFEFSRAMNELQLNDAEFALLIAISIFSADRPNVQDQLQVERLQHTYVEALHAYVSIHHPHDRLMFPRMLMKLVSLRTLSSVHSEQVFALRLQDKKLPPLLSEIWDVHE

With `CC[C@H](C)[C@H]1O[C@]2(C=C[C@@H]1C)C[C@@H]1C[C@@H](C/C=C(\C)[C@@H](O[C@H]3C[C@H](OC)[C@@H](O[C@H]4C[C@H](OC)[C@@H](NC)[C@H](C)O4)[C@H](C)O3)[C@@H](C)/C=C/C=C3\CO[C@@H]4[C@H](O)C(C)=C[C@@H](C(=O)O1)[C@]34O)O2` as the compound, how does the outcome read?
The outcome was “inactive”.

With `CON=C(C(=O)OC)c1ccccc1CON=C(C)c1cccc(C(F)(F)F)c1` as the compound, how does the outcome read?
The outcome was “inactive”.

How did the outcome turn out when `CC(COc1ccc(Oc2ccccc2)cc1)Oc1ccccn1` (configuration not stated) was run?
The outcome was “inactive”.

Which outcome does the source give for `CCCCN(CC)c1c([N+](=O)[O-])cc(C(F)(F)F)cc1[N+](=O)[O-]` here?
Its outcome is “inactive”.

How did the outcome turn out when `CCc1cnc(C2=NC(C)(C(C)C)C(=O)N2)c(C(=O)O)c1` (configuration not stated) was run?
The outcome was “inactive”.

How did the outcome turn out when `COc1cc(OC)nc(Sc2cccc(Cl)c2C(=O)O)n1` was run?
The outcome was “inactive”.

With `COP(=O)(NC(C)=O)SC` (configuration not stated) as the compound, how does the outcome read?
The outcome was “inactive”.

With `CC(C)N(C(=O)SCC(Cl)=C(Cl)Cl)C(C)C` as the compound, how does the AC50 read?
Its AC50 is 29.1 µM (active).

With `Cc1cc(C2CC2)nc(Nc2ccccc2)n1` as the compound, how does the outcome read?
The outcome was “inactive”.

With `C#CC(C)(C)NC(=O)c1cc(Cl)cc(Cl)c1` as the compound, how does the outcome read?
The outcome was “inactive”.

Which outcome does the source give for `CCc1cccc(CC)c1N(COC)C(=O)CCl` here?
Its outcome is “inactive”.

With `CCOP(=S)(Oc1cnc(C(C)(C)C)nc1)OC(C)C` (configuration not stated) as the compound, how does the AC50 read?
The AC50 was 9.2 µM (active).

With `CCCSP(=O)(OCC)Oc1ccc(Br)cc1Cl` (configuration not stated) as the compound, how does the outcome read?
Its outcome is “inactive”.

Which outcome does the source give for `Nc1c(Cl)cc([N+](=O)[O-])cc1Cl` here?
The outcome was “inactive”.

`CCCSP(=O)(OCC)SCCC` was tested. Which outcome did it give?
The outcome was “inactive”.

`O=[N+]([O-])c1cc(C(F)(F)F)c(Cl)c([N+](=O)[O-])c1Nc1ncc(C(F)(F)F)cc1Cl` was tested. Which outcome did it give?
Its outcome is “inactive”.

For `CNc1cnn(-c2cccc(C(F)(F)F)c2)c(=O)c1Cl`, which outcome is on record?
Its outcome is “inactive”.

For `CNC(=O)Oc1cccc2c1OC(C)(C)O2`, which outcome is on record?
The outcome was “inactive”.

With `CCOP(=S)(OCC)OC(Cl)C(Cl)(Cl)Cl` (configuration not stated) as the compound, how does the outcome read?
The outcome was “inactive”.

How did the outcome turn out when `CCC(=O)Nc1ccc(Cl)c(Cl)c1` was run?
Its outcome is “inactive”.

Which outcome does the source give for `CSc1nc(NC(C)C)nc(NC(C)C)n1` here?
Its outcome is “inactive”.

How did the outcome turn out when `CCOP(=O)(NC(C)C)Oc1ccc(SC)c(C)c1` (configuration not stated) was run?
Its outcome is “inactive”.

How did the outcome turn out when `N#CSCSC#N` was run?
Its outcome is “inactive”.

`COP(=O)(OC)C(O)C(Cl)(Cl)Cl` (configuration not stated) was tested. Which outcome did it give?
Its outcome is “inactive”.

How did the AC50 turn out when `CC1(C(=O)Nc2ccc(O)c(Cl)c2Cl)CCCCC1` was run?
Its AC50 is 50 µM (active).

`CCCCOC(=O)[C@@H](C)Oc1ccc(Oc2ccc(C#N)cc2F)cc1` was tested. Which outcome did it give?
The outcome was “inactive”.
